Where “and” joins values, the source holds several entries; their conditions need not be identical. Equal values may be shown once. Where a name gives a salt, the structure may show the parent alone.
Experiments:
Assay in all cases: cell viability relative to vehicle control; higher = less cytotoxic
Conditions in all cases: 10 µM
K562 = test system: K562
In short: (§1)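 After removal of identity-inconsistent compounds, the Selleck bioactive, kinase and epigenetic probe libraries were screened on CRISPR-edited mutant clones and isogenic wild-type clones of four leukaemia lines. Plates were 384-well, each well holding 2000 cells in 50 µL medium and receiving a single 10 µM acoustically dispensed dose. CellTiter-Glo luminescence was read 48 h later, after the supernatant was taken off. Genedata Screener was used to express viability as percent of the on-plate vehicle control.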

MARIMO = test system: MARIMO
In short: as §1

MOLM14 = test system: MOLM14
In short: as §1

OCI-AML2 = test system: OCI-AML2
In short: as §1

SMILES	cell viability (K562; SRSF2 genotype: SRSF2 P95H/wt)	cell viability (K562; SRSF2 genotype: SRSF2 wt/wt) [%]	cell viability (MARIMO; SRSF2 genotype: SRSF2 P95H/wt) [%]	cell viability (MARIMO; SRSF2 genotype: SRSF2 wt/wt) [%]	cell viability (MOLM14; SRSF2 genotype: SRSF2 P95H/wt) [%]	cell viability (MOLM14; SRSF2 genotype: SRSF2 wt/wt) [%]	cell viability (OCI-AML2; SRSF2 genotype: P95H/wt) [%]	cell viability (OCI-AML2; SRSF2 genotype: wt/wt) [%]
C[C@@H](Oc1ccc2[nH]nc(/C=C/c3cnn(CCO)c3)c2c1)c1c(Cl)cncc1Cl	36.1% and 35.5%	30.1	6.39	5.47	0.8	0.16	0.48	4.14
CC(C)CCCC(C)C1CCC2C3=CC=C4CC(O)CCC4(C)C3CCC21C (configuration not stated) [7-Dehydrocholesterol]	88.5% and 88.6%	96.5	87.6	87	86.6	93.9	94.2	94.7
C[C@]12CC[C@@H]3c4ccc(O)cc4CC[C@H]3[C@@H]1CC[C@@H]2O [Estradiol]	97% and 94.8%	93.8	93.2	90.2	95.3	98.6	101	111
C[C@@H]1O[C@@H](O[C@H]2[C@H](O[C@H]3CC[C@@]4(C)[C@@H](CC[C@]5(C)[C@@H]4CC=C4[C@@H]6CC(C)(C)CC[C@]6(C(=O)O)CC[C@]45C)[C@]3(C)CO)OC[C@H](O)[C@@H]2O)[C@H](O)[C@H](O)[C@H]1O	33.7% and 24.8%	40.6	71.8	74.1	39	45.4	45	48.8
CC(=CCNc1ncnc2c1ncn2C1OC(CO)C(O)C1O)CO (stereo not drawn) [trans-Zeatin-riboside]	107% and 105%	108	99.7	110	104	105	116	117
Cc1c(-c2ccc(C(N)=O)c3[nH]c4cc(C(C)(C)O)ccc4c23)cccc1-n1cnc2ccccc2c1=O	80.1% and 89.9%	92.2	73.5	66.2	48.4	54.8	43.6	46.2
CC(C)NC(=O)C1CCC(n2c(NC(=O)c3ccc(F)cc3)nc3ccc(CN4CCC(C(C)(C)O)CC4)cc32)CC1 (configuration not stated) [Belizatinib (TSR-011)]	59.4% and 65.3%	56.9	41.4	45	7.89	11.3	19	35.3
C[C@@H]1O[C@@H](O[C@H]2[C@H](Oc3cc(O)c4c(c3)O[C@H](c3ccc(O)cc3)CC4=O)O[C@H](CO)[C@@H](O)[C@@H]2O)[C@H](O)[C@H](O)[C@H]1O [Naringin (Naringoside)]	101% and 119%	111	102	107	106	109	112	100
CCOc1cc(C(C)(C)C)ccc1C1=N[C@@](C)(c2ccc(Cl)cc2)[C@@](C)(c2ccc(Cl)cc2)N1C(=O)N1CCN(CCCS(C)(=O)=O)CC1	80.8% and 82.7%	79.8	91.2	107	0.32	0.35	0.58	13.8
Cc1cc(-c2ncc(CC(=O)Nc3ccc(-c4cnccn4)cn3)cc2C)ccn1	73.5% and 84.3%	81.2	81.6	70	48.8	51.1	54.8	63.5
COc1ccc(-c2cc(=O)c3c(O)cc(O[C@@H]4O[C@H](CO[C@@H]5O[C@@H](C)[C@H](O)[C@@H](O)[C@H]5O)[C@@H](O)[C@H](O)[C@H]4O)cc3o2)cc1 [Linarin]	107% and 103%	102	95.8	101	111	102	103	98.7
CCOC(=O)C1=C(N)Oc2ccc(Br)cc2C1C(C#N)C(=O)OCC (configuration not stated)	84.9% and 89.9%	86.5	65.6	56	48.6	74.9	67.4	66
Cc1ccc(CNc2ncnc3ccc(-c4ccc(CO)o4)cc23)o1	97.3% and 96.8%	101	90	95.8	81.7	94.2	77.5	84.3
CCCCC(=O)O[C@]1(C(=O)CO)[C@@H](C)C[C@H]2[C@@H]3CCC4=CC(=O)C=C[C@]4(C)[C@@]3(F)[C@@H](O)C[C@@]21C [Betamethasone valerate (Betnovate)]	94.9% and 101%	94.8	96.9	110	90.8	93.7	94.5	116
Nc1nccc(Oc2ccc(NC(=O)c3c[nH]cc(-c4ccc(F)cc4)c3=O)cc2F)c1Cl	76.3% and 90.6%	80.8	96.2	110	19.9	14.8	41.8	43.6
CCc1nc(C(N)=O)c(Nc2ccc(N3CCC(N4CCN(C)CC4)CC3)c(OC)c2)nc1NC1CCOCC1 [Gilteritinib (ASP2215)]	89% and 85.7%	91.4	40.9	40.6	4.58	8.89	14.3	21.3
N[C@@H](C(=O)N[C@@H]1C(=O)N2C(C(=O)O)=C(Cl)CS[C@H]12)c1ccccc1 [Cefaclor]	109% and 110%	113	104	104	108	106	112	123
C[C@H]1[C@H](C)CC[C@]2(C(=O)O)CC[C@]3(C)C(=CC[C@@H]4[C@@]5(C)C[C@@H](O)[C@H](O)C(C)(C)[C@@H]5CC[C@]43C)[C@H]12 [Corosolic acid]	94.6% and 95.3%	93.5	94.7	107	97.3	96.1	103	99.7
C=C1[C@H](CO)[C@@H](O)C[C@@H]1n1cnc2c(=O)[nH]c(N)nc21 [Entecavir hydrate]	106% and 109%	106	101	96.7	94.7	106	87.7	94.7
CCOc1ccc(NC(C)=O)cc1 [Phenacetin]	98.6% and 97.2%	91.5	89.6	92.5	98.4	95.8	88.3	93.4

SMILES	cell viability (K562; SRSF2 genotype: SRSF2 P95H/wt)	cell viability (K562; SRSF2 genotype: SRSF2 wt/wt) [%]	cell viability (MARIMO; SRSF2 genotype: SRSF2 P95H/wt) [%]	cell viability (MARIMO; SRSF2 genotype: SRSF2 wt/wt) [%]	cell viability (MOLM14; SRSF2 genotype: SRSF2 P95H/wt) [%]	cell viability (MOLM14; SRSF2 genotype: SRSF2 wt/wt) [%]	cell viability (OCI-AML2; SRSF2 genotype: P95H/wt) [%]	cell viability (OCI-AML2; SRSF2 genotype: wt/wt) [%]
CC(C)(OCc1nn(Cc2ccccc2)c2ccccc12)C(=O)O [Bindarit]	102% and 106%	112	108	103	101	106	118	107
CCCCc1oc2ccc(NS(C)(=O)=O)cc2c1C(=O)c1ccc(OCCCN(CCCC)CCCC)cc1 [Dronedarone HCl (Multaq)]	0.8% and 0.71%	0.61	0.56	0.71	0.53	0.6	0.5	0.55
Cc1ccc2c(=O)c3cccc(CC(=O)O)c3oc2c1C [DMXAA (Vadimezan)]	90% and 87.7%	90.5	89.9	102	85.4	87.8	88.9	93.1
COc1cc(C(C)=O)ccc1O [Apocynin (Acetovanillone)]	103% and 104%	105	91.6	110	104	103	93	93.7
C[C@@H](O[C@H]1OCCN(Cc2n[nH]c(=O)[nH]2)[C@H]1c1ccc(F)cc1)c1cc(C(F)(F)F)cc(C(F)(F)F)c1 [Aprepitant (MK-0869)]	52.7% and 46%	56.8	73	56.1	56.2	64.3	45.8	56.8
CCCC(CCC)C(N)=O [Valpromide]	96.1% and 94.6%	100	99.5	101	102	99.5	95	107
Cn1cnc([N+](=O)[O-])c1Sc1ncnc2[nH]cnc12 [Azathioprine (Azasan, Imuran)]	53.6% and 63.6%	34.8	82.2	87.2	85.2	81.8	87.7	92
CC(C)=CCC[C@@H](C)CC=O [Citronellal]	104% and 96.5%	112	96.2	102	103	106	105	114
CC(C)C[C@H](NC(=O)CNC(=O)c1cc(Cl)ccc1Cl)B(O)O [Ixazomib (MLN2238)]	2.07%	3.87	0.76	3.15	0.41	0.47	0.44	1.8
CO[C@H]1/C=C/O[C@@]2(C)Oc3c(C)c(O)c4c(O)c(c5c(nc6cc(C)ccn65)c4c3C2=O)NC(=O)/C(C)=C\C=C\[C@H](C)[C@H](O)[C@@H](C)[C@@H](O)[C@@H](C)[C@H](OC(C)=O)[C@@H]1C [Rifaximin (Xifaxan)]	97.9% and 106%	98.1	103	107	105	101	111	98.7
Nc1nc(=O)n([C@@H]2CS[C@H](CO)O2)cc1F [Emtricitabine]	106% and 105%	104	103	106	104	107	102	108
C[n+]1c2n(c(=O)c3ccccc31)CCc1c-2[nH]c2ccccc12 [Dehydroevodiamine]	93.1% and 93.3%	91.5	88.7	88.2	94.8	98.2	97.2	87.5
CC(=O)Oc1cc(C(F)(F)F)ccc1C(=O)O [Triflusal]	101% and 90.6%	99.7	98.9	101	97.7	101	92.2	102
CC(C)[N+]1(C)[C@@H]2CC[C@H]1C[C@@H](OC(=O)C(CO)c1ccccc1)C2 (some centres not stated) [Ipratropium bromide]	113% and 109%	105	99.5	105	99.8	105	99.1	118
Cc1cc(C)c(S(=O)(=O)n2cc(C)cc2C)c(C)c1	90.6% and 98.6%	95.1	90.8	88.4	84.7	92.2	99.7	102
O=C(O)c1c[nH]c2ccccc12 [Indole-3-carboxylic acid]	103% and 92%	100	97.8	110	94.3	101	92.3	114
C=C1CC[C@@H]2[C@](C)(CO)[C@H](O)CC[C@@]2(C)[C@@H]1C/C=C1/C(=O)OC[C@H]1O [Andrographolide]	64.7% and 47.9%	59.5	20.5	19.6	11.1	6.73	23.4	22.4
CC(C)COc1ccc(CNC(=O)N(Cc2ccc(F)cc2)C2CCN(C)CC2)cc1 [Pimavanserin]	0.6% and 0.64%	0.75	2.06	4.09	0.25	0.22	0.22	1.2
Fc1cc(-c2cccc3ncc(-c4cnn(C5CCNCC5)c4)nc23)cc(F)c1CN1CCOCC1	3.45% and 6.22%	7.58	31.9	5.4	0.59	0.69	0.94	2.89

— the supplement of paper PMC10981050
